Drawing on PubChem BioAssay AID488969 (Vanderbilt High Throughput Screening Facility, 2010), this text covers z-score for 68 compounds.

Whole data set: some 110,000 compounds, median “z-score” near -0.1, cut for the highest 2% near 2. The sample as a whole holds a higher share of the highest values than the screen did. Activity calls are given as the source filed them.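 How the source made its calls: active means z-score in the third read window above 3 or below -3; inactive means the rest.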

The experiment deals with Metabotropic glutamate receptor 8 (Rattus norvegicus) (UniProt P70579). The experiment in a line: mGluR8 Gi/Go-coupled signaling modulation – cell-based, rat, thallium flux, HTS, primary screen (AID 488969). Conditions: HEK293 rat mGluR8, GIRK (G protein-gated inwardly rectifying potassium channel) thallium flux, FluoZin2; at 10 µM; stronger effect = higher value; submaximal glutamate (EC20) added with thallium.
Sequence of Metabotropic glutamate receptor 8 (Rattus norvegicus) (P70579 whole entry, looked up): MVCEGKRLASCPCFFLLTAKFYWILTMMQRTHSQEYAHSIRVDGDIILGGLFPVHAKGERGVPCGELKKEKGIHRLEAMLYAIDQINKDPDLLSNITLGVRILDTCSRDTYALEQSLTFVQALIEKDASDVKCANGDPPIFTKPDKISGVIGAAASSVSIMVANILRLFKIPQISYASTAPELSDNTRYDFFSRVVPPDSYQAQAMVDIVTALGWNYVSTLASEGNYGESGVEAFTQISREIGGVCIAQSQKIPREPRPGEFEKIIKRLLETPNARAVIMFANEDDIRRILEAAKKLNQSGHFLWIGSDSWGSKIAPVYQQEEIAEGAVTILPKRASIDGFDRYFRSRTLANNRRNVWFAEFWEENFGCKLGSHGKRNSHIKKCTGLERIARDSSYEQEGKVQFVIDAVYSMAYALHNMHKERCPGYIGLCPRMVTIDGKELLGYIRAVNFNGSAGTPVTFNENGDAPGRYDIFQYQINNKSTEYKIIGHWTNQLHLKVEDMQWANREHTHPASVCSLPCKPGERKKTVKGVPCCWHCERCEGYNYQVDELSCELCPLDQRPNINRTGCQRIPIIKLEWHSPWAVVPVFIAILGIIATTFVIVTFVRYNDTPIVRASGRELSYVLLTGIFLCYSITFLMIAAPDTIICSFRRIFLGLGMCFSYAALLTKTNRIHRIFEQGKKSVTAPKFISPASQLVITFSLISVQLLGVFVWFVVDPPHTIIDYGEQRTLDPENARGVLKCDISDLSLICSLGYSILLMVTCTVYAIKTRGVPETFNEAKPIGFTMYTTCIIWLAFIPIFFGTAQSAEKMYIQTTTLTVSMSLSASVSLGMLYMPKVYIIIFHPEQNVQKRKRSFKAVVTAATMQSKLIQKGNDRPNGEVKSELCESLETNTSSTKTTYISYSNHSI
The compound `CC(=O)c1cc2c(cc1NC(=O)c1cc3nc(C(C)C)cc(C(F)(F)F)n3n1)OCO2` registered a z-score of -0.248.

As for `O=C(NCCCN1CCCCC1)c1ccc2c(c1)NC(=O)C(N1CCCCC1)S2` (stereo not drawn), the z-score worked out at 0.905.

`O=c1cc(CO)occ1OCc1cccc(C(F)(F)F)c1` returned a z-score of 0.0103.

Compound `CC12CC3(C)CC(C)(C1)CC(C(=O)NC(=S)NC(C)(C)C)(C2)C3` gave a z-score of 0.0601.

The compound `COC(=O)c1ccc(NS(=O)(=O)c2ccc(OC)cc2)cc1` returned a z-score of 0.37.

Compound `Cc1c(NC(=O)CCC2CCCCC2)c(=O)n(-c2ccccc2)n1C` registered a z-score of 2.9.

On to `COc1ccc(-c2csc(Nc3cccnc3)n2)cc1OC`, for which the z-score is -0.0895.

`CCn1nnnc1SCC(=O)N(C1CCCCC1)C1CCCCC1` gave a z-score of -0.262.

`COC(=O)c1sccc1NC(=O)CN(C)NS(=O)(=O)c1ccc(Cl)cc1` returned a z-score of -0.811.

Compound `C(=N\c1nccs1)/c1c[nH]c2ccccc12` yielded a z-score of -0.861.

For `CCC(=O)c1c[nH]c(C(=O)NCCCN2CCOCC2)c1`, the z-score stood at -0.121.

As for `CCCn1c(SCC(=O)N2CCN(c3ccccc3)CC2)nc2ccccc2c1=O`, the z-score amounted to -0.496.

`COc1cc(OC)cc(-c2cc3nc(C)c(CCC(=O)O)c(=O)n3[nH]2)c1`: the z-score is 0.713.

On to `COC(=O)C1=NN(N=O)C2(CC(=O)N(c3cc(C)cc(C)c3)C2=O)C1` (stereo not drawn), for which the z-score amounted to -0.194.

Compound `CCn1cc(C(=O)Nc2nnc(C)s2)c(=O)c2cc(F)c(N3CCN(C(=O)c4ccco4)CC3)cc21` had a z-score of -0.178.

`O=C(CNC(=O)c1cccc(F)c1)OCc1cc(=O)n2cc(Br)ccc2n1`: the z-score was -0.354.

As to `N#C/C(=C\c1ccccc1)C(=O)Nc1cc(S(=O)(=O)N2CCOCC2)ccc1N1CCCC1`, the z-score was found to be -0.0157.

On to `CCCCOc1ccc(C(=O)N/C(=C\c2cccc([N+](=O)[O-])c2)C(=O)OC(C)C)cc1`, for which the z-score is 0.536.

In the case of `O=C1c2ccccc2C(=O)N1CNc1ccccc1`, the z-score was 0.141.

Regarding `CCOc1[nH]n(-c2ccc(Cl)cc2)c(=O)c1C=Nc1ccc(Cl)cc1`, the z-score was 3.26 (active).

Turning to `COc1ccc(NC(=O)CSc2nnc(-c3ccccn3)n2Cc2ccco2)cc1OC`, the z-score was 5.76 (active).

Regarding `CNC(=S)N1CCN(c2ccc(OC)cc2)CC1`, the z-score is 8.68 (active).

`CCc1ccc(NC(=O)c2cc(C)on2)cc1` had a z-score of -0.546.

Take `O=C(N/N=C/c1ccc2c(c1)OCO2)C1COc2ccccc2O1` (stereo not drawn): the z-score is 0.435.

For `Cc1ccc(Nc2cc(C)nc(NCc3ccccc3)n2)cc1`, the z-score was -0.326.

Regarding `COc1cccc(/C=N/n2c(-c3cccs3)n[nH]c2=S)c1`, the z-score was 3.25 (active).

For `Cc1cc(/C=C2\C(=N)N3C(SCc4ccccc4)=NSC3=NC2=O)c(C)n1Cc1ccccc1`, the z-score was 0.143.

Regarding `CCOC(=O)CC(=O)CSc1nc2cc(C)ccc2cc1C`, the z-score amounted to 0.9.

In turn, `COC(=O)c1ccccc1NC(=O)C1CC(=O)N(c2ccc(F)cc2)C1` (stereo not drawn) gave a z-score of 2.15.

As for `CC(C)(C)C(=O)NC(=S)NNC(=O)c1sc2ccccc2c1Cl`, the z-score is 13.7 (active).

`O=C(c1ccccc1F)N1CCN=C1SCc1cccnc1` had a z-score of 0.643.

The compound `CC(=O)Nc1ccc(NC(=S)NC(=O)c2ccc([N+](=O)[O-])cc2)cc1` returned a z-score of -0.11.

Regarding `O=C1/C(=C/c2cccnc2)Oc2cc(OS(=O)(=O)c3ccc(Cl)cc3)ccc21`, the z-score was determined as 0.0689.

`CCc1ccccc1N(C)C(=O)CCc1nc(-c2ccc(C)cc2)no1` returned a z-score of 2.44.

`COc1cc(NC(=O)c2ccc(C)cc2)c(OC)cc1NC(=O)CN1CCCCC1` came in with a z-score of 2.37.

As for `CCN(CC)CCCNc1oc(-c2ccc(OC)c(OC)c2)nc1C#N`, the z-score is -0.222.

For the compound `CSc1cccc(NC(=O)CN(c2cc(C)ccc2C)S(C)(=O)=O)c1`, the z-score stood at 1.11.

On to `CCOC(=O)/C(C#N)=C/C1=C(N2CCCC2)CC(C)(C)OC1`, for which the z-score turned out to be 2.75.

The compound `O=C(N/N=C/c1ccc2cccc(OCc3ccccc3)c2n1)c1ccc(Cl)cc1` returned a z-score of 0.327.

With `CCC(NC(=O)Cn1cnc2c(=O)n(C)c(=O)n(C)c21)c1ccccc1` (stereo not drawn), the z-score is 0.0869.

`CCC(=O)NC(=S)Nc1ccc(NC(=O)c2ccc(OC)cc2)cc1` displayed a z-score of -0.111.

`CC1(C)Cc2c(sc3[nH]c(=S)n(Cc4ccco4)c(=O)c23)CO1`: the z-score is 8.31 (active).

Compound `COc1ccc(NC(=O)/C=C/C(=O)O)cc1Cl` gave a z-score of 0.0641.

`O=C(OCC(=O)N1CCc2ccccc21)c1cccc(S(=O)(=O)N2CCCc3ccccc32)c1` yielded a z-score of -0.134.

Turning to `O=C(O)c1cccc(-n2cnnn2)c1`, the z-score worked out at -0.667.

The compound `O=C(c1cnn2c(C(F)(F)F)cc(-c3ccccc3)nc12)N1CCCc2ccccc21` registered a z-score of -0.322.

Regarding `CNC(=S)N/N=C(\C)c1cccc([N+](=O)[O-])c1`, the z-score is -0.339.

As to `COCCn1c(CN(Cc2ccccc2)Cc2ccccc2)nc2c1c(=O)n(C)c(=O)n2C`, the z-score was 3.37 (active).

Turning to `CCN(CC)CCNC(=O)c1c(C)oc2cc(Br)c(OC)cc12`, the z-score was -0.44.

With `COc1ccc(-c2nnn(CC(=O)N(C3CCCCC3)C(C)C(=O)NC3CCCC3)n2)cc1OC` (stereo not drawn), the z-score was found to be 1.3.

With `Cc1c2cccn2cc[n+]1C`, the z-score was -0.16.

`S=C(Nc1cccc2ccccc12)N1CCN(c2ncccn2)CC1`: the z-score came out at -0.1.

The compound `O=C(Cc1ccccc1)NC(=S)Nc1cc(C(F)(F)F)ccc1Cl` returned a z-score of 0.00533.

With `O=C(Nc1ccccc1Br)C1CCC(=O)N1Cc1ccccc1Cl` (stereo not drawn), the z-score turned out to be 0.19.

Regarding `CC(C)(C)C(=O)CN1C(=O)C2(OCCO2)c2ccccc21`, the z-score was found to be 0.508.

`CCC(=O)Nc1ccc(NC(=O)CN2CCCC(C)C2)c(Cl)c1` (stereo not drawn) yielded a z-score of -0.146.

For `CN(C)CCNc1ncnc2c1cnn2-c1ccc(Cl)cc1`, the z-score is 3.51 (active).

As to `O=C(Nc1ccccc1)c1ccc(S(=O)(=O)NCc2ccco2)cc1`, the z-score is -0.18.

The compound `Cc1nn(C)c(C)c1S(=O)(=O)N(CC(=O)NCCCOC(C)C)c1ccc(C(C)C)cc1` had a z-score of -0.0899.

As to `COc1ccc2nc(Nc3nc4cc5c(cc4s3)OCO5)sc2c1`, the z-score is 0.175.

The compound `Cc1c(Cl)cccc1NC(=S)NCc1cccn1C` showed a z-score of 0.262.

`N#Cc1ccc(C(=O)Nc2nnc(-c3ccccn3)o2)cc1` registered a z-score of -0.232.

For `CCOC(=O)CCC(=O)N1CCOCCOCCN(C(=O)CCC(=O)OCC)CCOCC1`, the z-score is -0.107.

`Cc1cccc(CCNC(=O)C2CCC(CNc3c(N4CCCC4)c(=O)c3=O)CC2)c1` (stereo not drawn): the z-score was -0.262.

`CCOc1ccc(CNc2ncnc(N)n2)cc1`: the z-score turned out to be -0.398.

`O=C(NCC(=O)N(Cc1ccco1)C(C(=O)NC1CCCCC1)c1cccnc1)c1ccco1` (stereo not drawn) had a z-score of 0.556.

In turn, `O=C(COc1ccc(Cl)cc1Cl)Nc1nc2n(n1)C(c1ccccc1)CC(=O)N2` (stereo not drawn) returned a z-score of -0.56.

`Cc1cccc(NC(=S)NNC(=O)c2ccccc2Br)c1` yielded a z-score of 0.847.
